# Reference: PubChem BioAssay (NCATS)
# Records with an inconclusive call do not appear. Activity calls are given as the source filed them. Calls come from the whole dose curve; as a rule, active = well fitted inhibition curve with a large enough effect; inconclusive = small, poorly fitted or top-dose-only effect; inactive = flat fitted curve, though single readings scatter.
# System: HEK293
# Assay: Cytotoxic Profiling of Annotated Libraries Using Quantitative High-Throughput Screening (AID 1296008); note: nearly all actives have a fitted effect of over 60% in size
# Details: Five cell lines viability, CellTiter-Glo ATP luminescence, 48-72 h; max response: hits give low values
# Outline: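 Cytotoxicity was measured as CellTiter-Glo ATP luminescence, read after 10 min at room temperature. Compound treatment of the cells lasted 48 or 72 hr at 37 degrees Celsius in a qHTS format.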
# % is set by controls: 0 for no effect and ±100 for the full control effect.
row,SMILES,max response
1,C=C(COC(=O)CC(C)C)C1Cc2cc(C(C)=O)ccc2O1 (configuration not stated),-2.29% (inactive)
2,COc1cc(OC)cc(-c2ccc3c(-c4ccc(F)cc4)[nH]nc3n2)c1,-28% (inactive)
3,C[C@H](O)C(O)(C(=O)OCc1ccccc1NC(=O)CCC(N)C(=O)O)[C@H](C)O (some centres not stated),-11.8% (inactive)
4,CC(CC12CCCN1C(=O)C1CCCN1C2=O)OC(N)=O (configuration not stated),2.01% (inactive)
5,CC12CC(c3ccoc3)OC(=O)C1CCC1(C)C2CCC(O)C1(C)O (configuration not stated),0.137% (inactive)
6,CC1(C)CC[C@]2(C(=O)O)CC[C@]3(C)C(=CCC4[C@@]5(C)C[C@@H](O)[C@H](O)[C@@](C)(CO)C5[C@H](O)C[C@]43C)[C@@H]2C1 (some centres not stated),-6.35% (inactive)
7,COc1cc(C)c(C(=O)OC2C(C)OC(OC3CCC(C)C4C3C=C(C)C3/C(C)=C\CC/C(C)=C/C5(C)C=C(C(=O)O)C(C)CC56OC(=O)/C(=C(\O)C34C)C6=O)C(O)C2O)c(OC)c1 (configuration not stated),-1.11% (inactive)
8,C[C@@H](c1ccccc1)N(C(N)=NC#N)c1cccc2ncccc12,0.131% (inactive)
9,O=C(O)c1cccc(C(=O)CCC2OC(n3cnc4c(=O)[nH]cnc43)C(O)C2O)c1 (configuration not stated),-2.52% (inactive)
10,Cc1cn(-c2cc(NC(=O)c3ccc(C)c(Nc4nccc(-c5cnccn5)n4)c3)cc(C(F)(F)F)c2)cn1,-20.5% (inactive)
11,C=C(C(=O)O)C1CC(OC(=O)CC(C)CC)C2(C)CCCC(=C)C2C1 (configuration not stated),4.07% (inactive)
12,O=C(O)CCc1c(C(=O)O)[nH]c2cc(Cl)cc(Cl)c12,-7.05% (inactive)
13,CC(C)C1(O)C=C2C(=O)CC3C(C)(C(=O)O)CCCC3(C)C2CC1 (configuration not stated),0.541% (inactive)
14,COc1cc2c(cc1O)CC(O)(CO)C(CO)C2c1ccc(OC2OC(CO)C(O)C(O)C2O)c(OC)c1 (configuration not stated),-0.898% (inactive)
15,C=C1C(OC(C)=O)[C@@]23CCC4[C@](C)(C(=O)O)CCC[C@@]4(C)[C@]2(O)CC[C@H]1C3 (some centres not stated),-3.51% (inactive)
16,C=C(C)C1Cc2c(ccc3c2OCC(c2ccc(O)cc2O)C3)O1 (configuration not stated),-18.8% (inactive)

row,SMILES,max response
1,COC(=O)C1=COC(OC2OC(CO)C(O)C(O)C2O)C2C(COC(=O)/C=C/c3ccc(O)cc3)C(O)C(O)C12 (configuration not stated),0.595% (inactive)
2,C=C1CC/C=C(/CO)C(=O)C[C@@H]2[C@@H]1C[C@@]2(C)COC(C)=O,-4.3% (inactive)
3,COC(O)(CC(C)C)C1Oc2cc(C)[nH]c(=O)c2O1 (configuration not stated),0.893% (inactive)
4,CN1CCN(C2=Nc3ccccc3Nc3ccc(O)cc32)CC1,-1.86% (inactive)
5,O=C(O)CC/C=C\C[C@H]1CO[C@@H](c2ccccc2Cl)O[C@H]1c1ccccc1O,-2.35% (inactive)
6,C=C1C(=O)O[C@@H]2/C=C(\C)CC/C=C(\C(=O)O[C@@H]3O[C@H](CO)[C@@H](O)[C@H](O)[C@H]3O)CC[C@@H]12,-0.494% (inactive)
7,C/C(=C\CC[C@H](CO)[C@@H]1CC[C@]2(C)C3=C(CC[C@@]12C)[C@@]1(C)CCC(=O)C(C)(C)C1CC3)C(=O)O (some centres not stated),-7.09% (inactive)
8,C=C1CC[C@H]2[C@@](C)(CCC(OC3OC(CO)C(O)C(O)C3O)[C@@]2(C)CO)C1C(=O)CC1=CCOC1=O (some centres not stated),-9.97% (inactive)
9,Cc1cc(Cn2cnc3c2CC(C(=O)O)N(C(=O)C(c2ccccc2)c2ccccc2)C3)ccc1N(C)C (configuration not stated),-1.68% (inactive)
10,CC1(C)CCC2(C(=O)O)CCC3(C)C(=CCC4C5(C)CCC(O)C(C)(CO)C5C(O)CC43C)C2C1 (configuration not stated),4.6% (inactive)
11,C=CC(C)(C)C12Nc3c(ccc4c3OC(C)(C)C=C4)C1(O)CC1C(=O)N3CCCC3C(=O)N12 (configuration not stated),-7.42% (inactive)
12,C=CC1(C)CC2CCC3C(C)(C(=O)O)CCCC3(C)C2=CC1=O (configuration not stated),-0.432% (inactive)
13,CC(C)c1ccc2c(c1)C(=O)CC1C(C)(C(=O)O)CCCC21C (configuration not stated),-1.52% (inactive)
14,NC[C@H]1CCC[C@@H](CNC(=O)[C@@H](Cc2c[nH]c3ccccc23)NC(=O)N2CCC3(C=Cc4ccccc43)CC2)C1,-6.44% (inactive)
15,C[C@H]1CC[C@H]2[C@@H](C=C[C@@](C)(O)[C@]2(C)C(=O)CCO)C1,4.9% (inactive)
16,CC(=O)OC[C@]12[C@H](OC(C)=O)[C@H](OC(=O)c3ccccc3)[C@@H]3[C@@H](OC(C)=O)[C@]1(OC3(C)C)[C@H](C)C[C@H](OC(=O)c1ccccc1)[C@@H]2OC(=O)c1ccccc1,-0.732% (inactive)
